Among the data in PubChem BioAssay (NCI) are growth values, retold here.

Among the test systems are NCI-H23 lung; NCI-H226 lung; NCI-H322M lung; HOP-62 NSCLC; NCI-H460 lung; HOP-92 NSCLC; NCI-H522 lung; A549/ATCC NSCLC; 786-0 renal; COLO 205 colon; DU-145 prostate; K-562 leukemia; MALME-3M melanoma; MDA-MB-231 breast; RXF 393 renal; SF-268 CNS; SF-295 CNS; SF-539 CNS; UACC-257 melanoma; M14 melanoma.
Test in all cases: NCI-60 one-dose screen, 48 h (100 = growth as untreated, 0 = no growth, -100 = all killed)
Holding throughout (conditions): 10 µM unless noted

This is part of a sample that, as a whole, favours compounds with a hit. Of some 83,000 tested, about 20% had one in any assay.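 Step 1: grow cells in 96-well plates. Step 2: add test compound at a single concentration. Step 3: incubate 48 h. Step 4: record percent growth.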 A number with no mark means an inactive call. Activity calls are given as the source filed them. How the source made its calls: active means growth percent below 10; inactive means the rest.

`C[C@H](Nc1ncnc2ccc(-c3cnc(Cl)c(NS(C)(=O)=O)c3)cc12)c1ccccc1`: the growth was -5.76% (active) in the assay on NCI-H23 lung; 1.56% (active) in the assay with NCI-H226 lung; -31.1% (active) in the assay with NCI-H322M lung; -16.3% (active) in the assay with HOP-62 NSCLC; 4.11% (active) with NCI-H460 lung; -11.7% (active) in the assay on HOP-92 NSCLC. The growth is -48.8% (active) in the assay with NCI-H522 lung; -49.8% (active) in the assay with A549/ATCC NSCLC; -6.23% (active) with 786-0 renal; -93.2% (active) with COLO 205 colon; -2.78% (active) with DU-145 prostate; 17.2% in the assay on K-562 leukemia. Moreover, the growth in the assay with MALME-3M melanoma was -43.1% (active); in the assay with MDA-MB-231 breast, -17.1% (active); with RXF 393 renal it was -54.5% (active); in the assay with SF-268 CNS, -3.03% (active); with SF-295 CNS, -25.6% (active); in the assay on SF-539 CNS, -42.8% (active). In addition, the growth in the assay on UACC-257 melanoma was -18.4% (active); in the assay with M14 melanoma, -13.5% (active).

For the molecule `O=C1c2ccccc2C23C(=C(c4cncnc4)c4ccccc42)CCCN13` (stereo not drawn), the growth in the assay with NCI-H23 lung was 102%; in the assay with NCI-H226 lung it was 97.4%; in the assay with NCI-H322M lung, 107%; in the assay with HOP-62 NSCLC, 108%; with NCI-H460 lung it was 104%; in the assay with HOP-92 NSCLC, 90.9%. Also, the growth with NCI-H522 lung was 92.6%; in the assay on A549/ATCC NSCLC, 98.9%; in the assay with 786-0 renal, 96.8%; with COLO 205 colon, 121%; with DU-145 prostate, 101%; with K-562 leukemia, 102%. In addition, the growth with MALME-3M melanoma is 94.7%; with MDA-MB-231 breast it was 101%; with RXF 393 renal, 104%; with SF-268 CNS it was 91.6%; in the assay on SF-295 CNS, 95.9%; with SF-539 CNS, 102%. The growth with UACC-257 melanoma is 108%; in the assay on M14 melanoma it was 98.6%.

With `CN1CCN(c2ccc(Nc3nc(NCCNS(=O)(=O)c4ccc(Cl)cc4)c4sccc4n3)cc2)CC1`, the growth in the assay on NCI-H23 lung is 96%; in the assay with NCI-H226 lung, 105%; with NCI-H322M lung, 99.4%; in the assay with HOP-62 NSCLC, 104%; in the assay with NCI-H460 lung, 98.8%; with HOP-92 NSCLC, 49.4%. Also, the growth with NCI-H522 lung is 106%; in the assay with A549/ATCC NSCLC it was 92.7%; in the assay with 786-0 renal, 75.8%; in the assay on COLO 205 colon, 99.7%; with DU-145 prostate it was 98.2%; in the assay with K-562 leukemia it was 9.68% (active). In addition, the growth is 105% in the assay with MALME-3M melanoma; 95% in the assay with MDA-MB-231 breast; 41.2% in the assay on RXF 393 renal; 70% with SF-268 CNS; 97.9% with SF-295 CNS; 85.5% in the assay with SF-539 CNS. The growth in the assay on UACC-257 melanoma was 87.5%; with M14 melanoma, 102%.

On to `CC(C)=CCC[C@](C)(O)[C@H]1CC[C@]2(C)[C@@H]1CC[C@@H]1[C@@]3(C)CC[C@H](N)C(C)(C)[C@@H]3CC[C@]12C`, for which the growth with NCI-H23 lung was 76.5%; in the assay with NCI-H226 lung, 93.1%; with NCI-H322M lung it was 111%; in the assay on HOP-62 NSCLC, 97.9%; in the assay on NCI-H460 lung it was 27.4%; in the assay with HOP-92 NSCLC, 76.3%. The growth in the assay with NCI-H522 lung is 96.8%; in the assay with A549/ATCC NSCLC, 67.3%; in the assay on 786-0 renal it was 61.9%; with DU-145 prostate, 72.2%; in the assay with K-562 leukemia, -41.2% (active); in the assay on MALME-3M melanoma, 107%. For the same molecule, the growth is 85.4% in the assay on MDA-MB-231 breast; 53.2% in the assay on RXF 393 renal; 86% in the assay on SF-268 CNS; 93.2% in the assay with SF-295 CNS; 87.9% in the assay on SF-539 CNS; 94% in the assay on UACC-257 melanoma. In addition, in the assay on M14 melanoma, the growth is 92.9%.

In the case of `Fc1cc(F)cc(NNC(=S)c2ccccc2)c1`, the growth was 23.1% in the assay with NCI-H23 lung; 49.7% in the assay on NCI-H226 lung; 73.4% in the assay on NCI-H322M lung; 58.4% in the assay with HOP-62 NSCLC; 21.9% in the assay on NCI-H460 lung; -16.7% (active) with HOP-92 NSCLC. Further, the growth is 37% with NCI-H522 lung; 31% in the assay with A549/ATCC NSCLC; 53.3% in the assay on 786-0 renal; 108% in the assay with COLO 205 colon; 58% in the assay on DU-145 prostate; 29.4% in the assay with K-562 leukemia. Also, the growth is 85.3% with MALME-3M melanoma; 66.5% with MDA-MB-231 breast; -11% (active) with RXF 393 renal; 55% with SF-268 CNS; 52.5% with SF-295 CNS; 66.6% with SF-539 CNS. Also, the growth is 73.8% in the assay on UACC-257 melanoma and 30.2% in the assay on M14 melanoma.

In the case of `CC(C)(C)Nc1nc2c(OCCc3ccccc3)cccn2c1-c1ccc([N+](=O)[O-])cc1`, the growth in the assay on NCI-H23 lung was 62.4%; in the assay on NCI-H226 lung it was 70.5%; with NCI-H322M lung, 64.7%; in the assay on HOP-62 NSCLC, 78.1%; in the assay with NCI-H460 lung, 60.8%; in the assay with HOP-92 NSCLC, 54.7%. The growth in the assay on NCI-H522 lung was 41.4%; in the assay on A549/ATCC NSCLC, 53.5%; in the assay with 786-0 renal, 75.1%; in the assay on DU-145 prostate it was 86.2%; in the assay with K-562 leukemia, 39.7%; in the assay on MALME-3M melanoma, 83.6%. Moreover, the growth in the assay on MDA-MB-231 breast is 80.9%; in the assay with RXF 393 renal it was 63.5%; with SF-268 CNS, 71.2%; in the assay on SF-295 CNS, 43.8%; in the assay with SF-539 CNS, 76.5%; with UACC-257 melanoma, 88.7%. Further, the growth in the assay on M14 melanoma is 60.5%.

For the molecule `c1ccc(-c2cn3c(-c4c[nH]c5ccccc45)csc3n2)cc1`, the growth with NCI-H23 lung was 57.8%; in the assay on NCI-H226 lung, 80.4%; in the assay with NCI-H322M lung, 85.4%; with HOP-62 NSCLC, 91.3%; with NCI-H460 lung it was 60.8%; with HOP-92 NSCLC, -1.71% (active). In addition, the growth in the assay with NCI-H522 lung is 51%; in the assay on A549/ATCC NSCLC, 92%; in the assay with 786-0 renal, 99.5%; in the assay with COLO 205 colon, 83.5%; with DU-145 prostate it was 94%; with K-562 leukemia, 36.5%. Also, the growth in the assay with MALME-3M melanoma is 69.6%; in the assay with MDA-MB-231 breast, 61.7%; in the assay with RXF 393 renal, 83.2%; with SF-268 CNS, 79.6%; in the assay on SF-295 CNS it was 77.6%; in the assay with SF-539 CNS, 81.9%. Also, the figures for the growth with UACC-257 melanoma and in the assay with M14 melanoma were 54.2% and 73%, respectively.
